Screens as filed in PubChem.
APE1 inh-1 – inhibitors of human APE1 endonuclease. P27695. recombinant APE1, TAMRA/BHQ-2 abasic DNA cleavage fluorescence. Potency, µM (highest dose often 65.8 µM), usual class: inhibitors. 350,000 compounds, 0.35% hits. AID 2517; also: nearly all actives have a fitted effect of over 55% in size
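0.75 nM APE1 + cpd, 15 min RT; start w/ 50 nM TAMRA/BHQ-2 THF-abasic dsDNA; kinetic fluor 525/598 nm ×3 reads @60 s; Δ(read3−read1); normalized to DMSO and NSC13755 control wells.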
Pol beta inh – DNA polymerase beta (human) inhibition | P06746 | Pol beta primer extension/strand displacement, fluorescence kinetic | Potency, µM (top dose mostly 114 µM), usual class: inhibitors | 340,000 compounds, 1.3% hits
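Pol beta (10 nM) and compounds were preincubated 15 min at room temperature, then 50 nM substrate (final) started primer extension/strand displacement. Reads were taken at 0 and 10 min; concentration-response data were fitted to a four-parameter Hill equation.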
L3MBTL1 block – L3MBTL1 (human) inhibition | Q9Y468 | AlphaScreen L3MBTL1–H3K9me1 peptide binding | Potency, µM (top dose mostly 57.1 µM), most hits filed as inhibitors | 230,000 compounds, 0.66% hits; also: nearly all actives have a fitted effect of over 60% in size
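Displacement of a biotinylated histone H3(1-15) peptide monomethylated at Lys9 (75 nM) from L3MBTL1 (50 nM) was measured by AlphaScreen after a 30 min room-temperature compound incubation; cefsulodin titration served as intraplate control.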
Pol iota inh – DNA polymerase iota (human) inhibition; Pol iota fluorescent replication assay, 10 min; Potency, µM (titrated, usually from 115 µM), most hits filed as inhibitors; 390,000 compounds, 1% hits; AID 588590
Target sequence (Q9UNA4 whole entry, looked up): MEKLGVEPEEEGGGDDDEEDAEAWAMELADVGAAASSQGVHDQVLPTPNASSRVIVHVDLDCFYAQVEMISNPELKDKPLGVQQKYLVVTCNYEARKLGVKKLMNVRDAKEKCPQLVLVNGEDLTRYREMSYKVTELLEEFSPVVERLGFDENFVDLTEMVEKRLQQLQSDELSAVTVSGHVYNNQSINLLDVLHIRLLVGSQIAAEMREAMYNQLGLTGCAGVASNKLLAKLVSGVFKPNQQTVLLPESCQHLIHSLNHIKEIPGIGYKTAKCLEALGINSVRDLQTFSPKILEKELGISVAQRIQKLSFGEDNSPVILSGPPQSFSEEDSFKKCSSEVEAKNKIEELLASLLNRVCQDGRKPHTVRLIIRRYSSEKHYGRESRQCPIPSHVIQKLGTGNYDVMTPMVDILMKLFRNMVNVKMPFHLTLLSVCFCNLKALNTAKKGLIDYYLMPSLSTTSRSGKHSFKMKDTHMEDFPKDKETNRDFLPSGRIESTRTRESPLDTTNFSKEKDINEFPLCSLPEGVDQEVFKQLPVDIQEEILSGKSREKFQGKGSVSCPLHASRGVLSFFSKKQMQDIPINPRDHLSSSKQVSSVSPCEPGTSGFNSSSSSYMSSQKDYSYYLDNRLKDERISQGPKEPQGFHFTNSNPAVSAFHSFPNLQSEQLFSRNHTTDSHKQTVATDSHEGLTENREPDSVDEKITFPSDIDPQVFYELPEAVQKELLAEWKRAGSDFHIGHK
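Fluorescent replication assay read twice, at 0 min and 10 min after adding 50 nM (final) substrate. Enzyme (10 nM) and compounds were first incubated 15 min at room temperature; enzyme-free buffer wells were negative controls.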
POLK inh – DNA polymerase kappa (human) inhibition | Potency, µM (titrated, usually from 107 µM), actives largely listed as inhibitors | AID 588579 | Q9UBT6 | purified Pol kappa, fluorescent DNA synthesis assay, 10 min | 400,000 compounds, 0.53% hits
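Inhibition of 10 nM Pol kappa is measured by a fluorescent read-out at 0 and 10 min following addition of 50 nM substrate (final), with a 15-min room-temperature compound preincubation.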
POLH inh – blocks human DNA polymerase eta activity; Q9Y253; recombinant Pol eta, fluorescent DNA replication assay; Potency, µM (top dose mostly 114 µM), actives largely listed as inhibitors; 390,000 compounds, 1.2% hits; AID 588591
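Fluorescent replication assay: 50 nM final substrate added after a 15 min room-temperature compound preincubation with 10 nM enzyme. Signal taken at 0 min and again at 10 min.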
DNA dye displace – counter-screen for APE1 inhibitors: DNA dye displacement | shares compounds with APE1 inh-1 | DNA fluorescent dye displacement counterscreen, fluorescence | Potency, µM (series often up to 28.5 µM), actives largely listed as inhibitors | 480 compounds, 7% hits | AID 2564;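 also: loss of thiazole orange fluorescence as the dye is displaced from duplex DNA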
Endo IV inh – counter-screen for APE1 inhibitors: inhibitors of E. coli endonuclease IV | shares compounds with APE1 inh-1 | E. coli Endo IV, fluorogenic AP-site DNA cleavage | Potency, µM (doses to about 27.1 µM), hits mostly inhibitors | 560 compounds, 4% hits | AID 2565
APE1 inh-2 – APE1 (human) endonuclease inhibition, confirmation; shares compounds with APE1 inh-1; purified APE1, fluorogenic abasic-site DNA cleavage; Potency, µM (titrated, usually from 57.1 µM), most hits filed as inhibitors; 750 compounds, 44% hits; also: nearly all actives have a fitted effect of over 30% in size
APE1 FP inh – APE1 (human) DNA binding inhibition, fluorescence polarization; APE1 binding to TAMRA-labelled double-stranded DNA, fluorescence polarization displacement; 480 compounds, 7% hits; Potency, µM (series often up to 28.5 µM), actives largely listed as inhibitors; shares compounds with APE1 inh-1
Each line names hits and unclear results; the compound was inactive in the other large screens (follow-up assays come after a bar, where shown); ! = not confirmed by another sample. In the library only some 2.5% were active in any assay of this set; here they are far more common. Calls follow the shape of the dose curve; as a rule, active = well fitted curve in the direction sought with a large enough effect; inconclusive = small, poorly fitted or top-dose-only effect, or another doubt; inactive = no such curve, though single readings can be large; an effect the other way counts as inactive or inconclusive.

CC(=O)N1CCC(C(=O)Nc2ccccc2)(N(Cc2ccccc2)C(=O)c2cccnc2)CC1	APE1 inh-1 inconclusive | DNA dye displace inactive | Endo IV inh inactive | APE1 inh-2 inactive | APE1 FP inh inconclusive
COc1cc(-c2oc3cc(O)cc(O)c3c(=O)c2O[C@@H]2O[C@H](CO)[C@@H](O)[C@H](O)[C@H]2O)ccc1O	none (no result: Pol beta inh, L3MBTL1 block, Pol iota inh, POLH inh)
Cc1cccc2c1-c1sc(C(=O)NCc3ccc(Cl)cc3)cc1CO2	POLK inh inconclusive (no result: APE1 inh-1, L3MBTL1 block)
O=C(CN1C(=O)CSc2ncccc21)Nc1cccc(Cl)c1	none (no result: L3MBTL1 block)
O=S1(=O)c2ccccc2N(Cc2ccccc2)c2ccccc21	Pol iota inh inconclusive (no result: APE1 inh-1, L3MBTL1 block)
CC(NC(=O)N1CCN(c2ccccc2F)CC1)c1ccc(F)c(F)c1 (stereo not drawn)	none (no result: L3MBTL1 block)
Nc1ncnc2c1nc(Sc1ccc(Cl)cc1)n2[C@H]1OC2COP(=O)(O)O[C@H]2[C@@H]1O (stereo partly drawn)	none (no result: APE1 inh-1, Pol beta inh, L3MBTL1 block, POLH inh)
C=CCSC1=N/C(=C\c2ccc(C(=O)O)cc2)C(=O)S1	none | APE1 inh-2 inconclusive
Cc1nn(CC(C)C)c(Cl)c1C(=O)N(C)CC(=O)Nc1ccc(Cl)cc1	none (no result: APE1 inh-1, Pol beta inh, L3MBTL1 block, Pol iota inh, POLK inh)
CCOC(=O)[C@H](CCc1ccccc1)N[C@@H](C)C(=O)N1CCC[C@H]1C(=O)O	APE1 inh-1 0.063µM!, Pol iota inh inconclusive | DNA dye displace inactive | Endo IV inh inactive | APE1 inh-2 inactive | APE1 FP inh inactive
COc1cccc(/C=N/NC(=S)NC2CC3CCC2C3)c1OC (stereo not drawn)	APE1 inh-1 0.56µM | DNA dye displace inactive | Endo IV inh inactive | APE1 inh-2 inactive | APE1 FP inh inconclusive
Cc1ccc2c(c1)C1C=CCC1C(C(=O)O)N2 (stereo not drawn)	APE1 inh-1 16µM, Pol beta inh 3.5µM, L3MBTL1 block 3.2µM (no result: Pol iota inh, POLK inh, POLH inh) | DNA dye displace inconclusive | Endo IV inh inactive | APE1 inh-2 14µM | APE1 FP inh inactive
COc1c(O)cc2c(=O)oc3c(OC)c(O)cc4c(=O)oc1c2c34	APE1 inh-1 1.3µM (no result: Pol beta inh, L3MBTL1 block, Pol iota inh, POLK inh, POLH inh) | DNA dye displace 6.3µM | Endo IV inh inactive | APE1 inh-2 0.45µM | APE1 FP inh inactive
COC(=O)c1ccccc1-c1ccc(/C=N/NC(=O)c2cc3ccccc3o2)o1	Pol beta inh inconclusive
Cc1nn(CC(=O)NC(C)c2ccccc2)c(=O)c2cc3occc3n12 (stereo not drawn)	none (no result: APE1 inh-1, L3MBTL1 block)
CC(=O)N1CCc2c(sc3nc(SCC(C)C)n(-c4ccc(C)c(Cl)c4)c(=O)c23)C1	Pol iota inh inconclusive, POLH inh inconclusive (no result: APE1 inh-1, L3MBTL1 block)
COc1ccc(-c2ccc(=O)n(Cc3ccccc3)n2)cc1	none
CCOc1cc(/C=C2\C(=O)N(c3ccc(C(N)=O)cc3)N=C2C)ccc1OC(=O)c1cccs1	APE1 inh-1 28µM, Pol iota inh inconclusive, POLH inh 50µM | DNA dye displace inconclusive | Endo IV inh inactive | APE1 inh-2 inactive | APE1 FP inh inactive
COc1ccc(/C=N/NC(=O)c2nnn(-c3nonc3N)c2-c2cccc(OC)c2)cc1	none (no result: L3MBTL1 block)
CCOC(=O)[C@H](CCc1ccccc1)N[C@@H](C)C(=O)N1CCC[C@@H]1C(=O)O	none (no result: Pol beta inh)
O=C(O)/C=C\c1ccc(Cn2ccnc2)cc1	none (no result: APE1 inh-1, Pol beta inh, L3MBTL1 block, Pol iota inh, POLH inh)
